Measurements: PubChem BioAssay (EPA / NIEHS)
Results filed as inconclusive are left out. Active and inactive are the calls of the source. Rule for the calls, unless noted: active = hit-call score of the fitted dose curve at least 0.9, where 1 is the maximum; inconclusive = response in the unintended direction; inactive = score below 0.9.

Legend:
[1] = read-out: xenobiotic metabolism (CYP1A1), CYP1A1 (gene 1543); assay: CLD_CYP1A1_24hr: CellzDirect (CLD) Gene Expression Assay for xenobiotic metabolism (CYP1A1) at 24 hours (AID 2283673);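 note: CYP1A1 mRNA level by quantitative nuclease protection with chemiluminescence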
How it was run: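 Primary human hepatocytes dosed daily with fresh solutions in 0.2% DMSO vehicle. mRNA measured at 24 h by quantitative nuclease protection assay with chemiluminescence; gain-of-signal fit versus DMSO, with morphology-based cytotoxicity flags.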

[2] = CCTE_Padilla_ZF_144hpf_TERATOSCORE: (Legacy) CCTE's 144 Hour Post-fertilization zebrafish Assay Teratoscore, Padilla Lab (AID 2283679; active = hit-call score of the fitted dose curve at least 0.9, where 1 is the maximum; inactive = score below 0.9;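 for AC50: zebrafish embryos with chorions exposed by immersion from 6-8 hpf to 5 dpf with daily renewal; teratogenicity score from eye scoring of death hatching and malformations at 144 hpf; higher score means more developmental defects relative to DMSO baseline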)
How it was run: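 Larvae scored by eye at 144 hpf for death, hatching and malformations after a day in clean Hanks'. Before that, daily-renewed exposure at 80 uM (0.4% DMSO, 26C) from roughly 6-8 hpf through 5 dpf, 4 embryos per chemical.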

[3] = read-out: Glyceraldehyde-3-phosphate dehydrogenase (Homo sapiens) (UniProt P04406); assay: CLD_GAPDH_6hr: CellzDirect (CLD) Gene Expression Assay for Baseline Control (Glyceraldehyde 3-phosphate dehydrogenase) at 6 hours (AID 2283681);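 note: active means increased signal relative to DMSO vehicle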
How it was run: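 Primary human hepatocytes from two donor preparations, dosed at multiple concentrations with 0.2% DMSO vehicle; GAPDH mRNA measured 6 h after dosing by chemiluminescent quantitative nuclease protection assay (qNPA) on denatured lysates. Serves as background control; cytotoxicity annotated by morphology.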

[4] = read-out: Cytochrome P450 3A4 (Homo sapiens) (UniProt P08684); assay: CLD_CYP3A4_6hr: CellzDirect (CLD) Gene Expression Assay for xenobiotic metabolism (CYP3A4) at 6 hours (AID 2283680)
How it was run: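 Primary human hepatocytes (two donor preparations) dosed; CYP3A4 mRNA harvested at 6 h and quantified by qNPA chemiluminescence. Gain of signal fitted against 0.2% DMSO vehicle; cytotoxicity flagged by phase-contrast morphology.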

[5] = read-out: Cytochrome P450 2C19 (Homo sapiens) (UniProt P33261); assay: CLD_CYP2C19_6hr: CellzDirect (CLD) Gene Expression Assay for xenobiotic metabolism (CYP2C19) at 6 hours (AID 2283678)
How it was run: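 Primary human hepatocytes from two donor preparations were dosed daily, with 0.2% DMSO as vehicle, and harvested 6 h after dosing. CYP2C19 mRNA induction was measured by qNPA chemiluminescence and fitted as gain of signal against DMSO.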

[6] = read-out: ABC Transporter (ABCB11), ABCB11 (gene 8647); assay: CLD_ABCB11_6hr: CellzDirect (CLD) Gene Expression Assay for ABC Transporter (ABCB11) at 6 hours (AID 2283675);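 note: hits raise ABCB11 mRNA level so AC50 marks induction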
How it was run: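 Human primary hepatocytes (two donor preparations) given fresh chemical daily at multiple concentrations, vehicle 0.2% DMSO. ABCB11 mRNA induction measured 6 h after dosing by qNPA chemiluminescence versus DMSO; cytotoxicity annotated from morphology.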

[7] = read-out: Cytochrome P450 2B6 (Homo sapiens) (UniProt P20813); assay: CLD_CYP2B6_6hr: CellzDirect (CLD) Gene Expression Assay for xenobiotic metabolism (CYP2B6) at 6 hours (AID 2283677);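 note: actives raise CYP2B6 transcript above DMSO baseline so AC50 marks an inducer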
How it was run: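 Primary human hepatocytes dosed with chemicals at multiple concentrations, vehicle 0.2% DMSO; CYP2B6 mRNA induction measured 6 h after dosing by quantitative nuclease protection assay with chemiluminescence, gain of signal fitted relative to DMSO.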

Chain of Cytochrome P450 2C19 (Homo sapiens) (P33261 whole entry, looked up): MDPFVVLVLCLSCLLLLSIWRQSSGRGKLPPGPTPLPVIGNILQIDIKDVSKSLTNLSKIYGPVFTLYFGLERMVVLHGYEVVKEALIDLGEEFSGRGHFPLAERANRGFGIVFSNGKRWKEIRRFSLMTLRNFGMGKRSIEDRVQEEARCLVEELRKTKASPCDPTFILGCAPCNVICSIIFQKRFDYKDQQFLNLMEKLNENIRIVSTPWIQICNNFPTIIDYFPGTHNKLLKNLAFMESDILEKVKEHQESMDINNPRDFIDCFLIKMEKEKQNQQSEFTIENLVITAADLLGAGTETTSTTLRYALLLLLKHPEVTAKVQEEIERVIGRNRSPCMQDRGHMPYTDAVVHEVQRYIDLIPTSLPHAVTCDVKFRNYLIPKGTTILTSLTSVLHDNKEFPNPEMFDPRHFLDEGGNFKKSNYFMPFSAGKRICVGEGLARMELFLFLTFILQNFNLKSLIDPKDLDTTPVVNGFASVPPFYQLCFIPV
Chain of Cytochrome P450 3A4 (Homo sapiens) (P08684 whole entry, looked up): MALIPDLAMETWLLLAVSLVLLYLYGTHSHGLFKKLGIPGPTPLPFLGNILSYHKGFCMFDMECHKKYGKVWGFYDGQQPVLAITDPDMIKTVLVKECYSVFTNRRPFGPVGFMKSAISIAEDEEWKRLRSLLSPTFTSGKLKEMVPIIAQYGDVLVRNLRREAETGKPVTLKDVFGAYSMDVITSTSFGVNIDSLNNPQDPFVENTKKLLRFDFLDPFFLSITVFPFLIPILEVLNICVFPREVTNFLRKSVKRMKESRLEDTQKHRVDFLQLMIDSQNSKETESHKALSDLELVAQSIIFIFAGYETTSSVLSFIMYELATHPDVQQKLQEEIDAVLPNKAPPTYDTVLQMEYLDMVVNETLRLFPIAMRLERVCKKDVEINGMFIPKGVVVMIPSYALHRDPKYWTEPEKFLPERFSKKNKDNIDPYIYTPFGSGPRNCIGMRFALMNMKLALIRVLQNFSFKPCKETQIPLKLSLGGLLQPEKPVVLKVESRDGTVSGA
Chain of Glyceraldehyde-3-phosphate dehydrogenase (Homo sapiens) (P04406 whole entry, looked up): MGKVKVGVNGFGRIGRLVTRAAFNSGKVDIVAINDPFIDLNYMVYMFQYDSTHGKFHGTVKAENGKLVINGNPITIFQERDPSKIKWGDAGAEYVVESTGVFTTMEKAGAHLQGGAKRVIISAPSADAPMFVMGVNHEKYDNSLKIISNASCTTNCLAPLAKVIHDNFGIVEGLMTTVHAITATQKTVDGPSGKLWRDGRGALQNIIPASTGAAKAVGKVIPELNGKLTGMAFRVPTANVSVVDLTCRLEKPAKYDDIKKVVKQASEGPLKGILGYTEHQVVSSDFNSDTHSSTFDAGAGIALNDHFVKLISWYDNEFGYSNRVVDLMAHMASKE

Cn1c(-c2ccccc2)cc(-c2ccccc2)[n+]1C
AC50 [1]: 0.158 µM (active)
outcome [2]: inactive
outcome [3]: inactive

CCCCC(O)(Cn1cncn1)c1ccc(Cl)cc1Cl (stereo not drawn)
AC50 [2]: 36.5 µM (active)
outcome [4]: inactive

C=C(C)CN(CC)c1c([N+](=O)[O-])cc(C(F)(F)F)cc1[N+](=O)[O-]
AC50 [1]: 20 µM (active)
outcome [5]: inactive
outcome [2]: inactive
outcome [3]: inactive

N#CN=C1SCCN1Cc1ccc(Cl)nc1
outcome [1]: inactive
outcome [5]: inactive
outcome [2]: inactive
outcome [4]: inactive
outcome [3]: inactive

Clc1cccc(C(Cl)(Cl)Cl)n1
outcome [6]: inactive
outcome [5]: inactive
outcome [2]: inactive
outcome [4]: inactive
outcome [3]: inactive

O=c1n(Cl)c(=O)n(Cl)c(=O)n1Cl
outcome [6]: inactive
outcome [7]: inactive
outcome [5]: inactive
outcome [2]: inactive
outcome [4]: inactive
outcome [3]: inactive

Cc1nc(N(C)C)nc(OC(=O)N(C)C)c1C
outcome [6]: inactive
outcome [2]: inactive
AC50 [4]: 5.6 µM (active)

COCC(=O)N(c1c(C)cccc1C)C(C)C(=O)OC (stereo not drawn)
outcome [5]: inactive
outcome [2]: inactive

COCc1cnc(C2=NC(C)(C(C)C)C(=O)N2)c(C(=O)O)c1 (stereo not drawn)
outcome [6]: inactive
outcome [5]: inactive
AC50 [2]: 5.5 µM (active)
outcome [4]: inactive
outcome [3]: inactive

OC(c1ccc(Cl)cc1)(c1ccc(Cl)cc1)C(Cl)(Cl)Cl
outcome [6]: inactive
outcome [5]: inactive
AC50 [2]: 12 µM (active)
AC50 [4]: 3.68 µM (active)
outcome [3]: inactive

CCCC(=NOCC)C1=C(O)CC(CC(C)SCC)CC1=O (stereo not drawn)
outcome [6]: inactive
outcome [2]: inactive
AC50 [4]: 20 µM (active)
outcome [3]: inactive

C=CCOC(=O)C(C)(C)OC(=O)c1cc(-n2c(=O)cc(C(F)(F)F)n(C)c2=O)ccc1Cl
outcome [6]: inactive
AC50 [2]: 0.00588 µM (active)
AC50 [4]: 0.29 µM (active)
outcome [3]: inactive

CC1(C)CON(Cc2ccccc2Cl)C1=O
outcome [6]: inactive
outcome [5]: inactive
outcome [2]: inactive
AC50 [4]: 1.89 µM (active)
outcome [3]: inactive

CC1(C)C(C(=O)OC(C#N)c2cccc(Oc3ccccc3)c2)C1(C)C (stereo not drawn)
AC50 [2]: 1.44 µM (active)
AC50 [4]: 3.71 µM (active)

CS(=O)(=O)c1ccc(C(=O)C2C(=O)CCCC2=O)c([N+](=O)[O-])c1
outcome [6]: inactive
AC50 [2]: 14.4 µM (active)
outcome [4]: inactive
outcome [3]: inactive

COP(=S)(OC)Oc1ccc([N+](=O)[O-])c(C)c1
outcome [6]: inactive
outcome [5]: inactive
AC50 [2]: 50 µM (active)
outcome [4]: inactive
outcome [3]: inactive

CN/C(=N\[N+](=O)[O-])NCc1cnc(Cl)s1
outcome [2]: inactive

COc1ccc(-c2ccccc2)cc1NNC(=O)OC(C)C
outcome [6]: inactive
AC50 [2]: 17.8 µM (active)
outcome [4]: inactive
outcome [3]: inactive

O=C1C2CC=CCC2C(=O)N1SC(Cl)(Cl)Cl (stereo not drawn)
outcome [1]: inactive
outcome [6]: inactive
AC50 [2]: 1.96 µM (active)
outcome [3]: inactive

CCOc1nc(F)cc2nc(S(=O)(=O)Nc3c(Cl)cccc3Cl)nn12
outcome [6]: inactive
AC50 [7]: 14.4 µM (active)
outcome [5]: inactive
outcome [2]: inactive
outcome [4]: inactive
